# Assay results taken from PubChem BioAssay (NCATS).
# Unmarked numbers belong to inactive results. The call rests on the fitted dose curve; in most records, active means well fitted curve in the direction sought with a large enough effect; inconclusive means small, poorly fitted or top-dose-only effect, or another doubt; inactive means no such curve, though single readings can be large or run the other way.
# Molecular target: T1, Hexokinase-4 (Homo sapiens) + Glucokinase regulatory protein (Homo sapiens) (UniProt P35557+Q14397)
# T1 sequence (P35557 whole entry, looked up): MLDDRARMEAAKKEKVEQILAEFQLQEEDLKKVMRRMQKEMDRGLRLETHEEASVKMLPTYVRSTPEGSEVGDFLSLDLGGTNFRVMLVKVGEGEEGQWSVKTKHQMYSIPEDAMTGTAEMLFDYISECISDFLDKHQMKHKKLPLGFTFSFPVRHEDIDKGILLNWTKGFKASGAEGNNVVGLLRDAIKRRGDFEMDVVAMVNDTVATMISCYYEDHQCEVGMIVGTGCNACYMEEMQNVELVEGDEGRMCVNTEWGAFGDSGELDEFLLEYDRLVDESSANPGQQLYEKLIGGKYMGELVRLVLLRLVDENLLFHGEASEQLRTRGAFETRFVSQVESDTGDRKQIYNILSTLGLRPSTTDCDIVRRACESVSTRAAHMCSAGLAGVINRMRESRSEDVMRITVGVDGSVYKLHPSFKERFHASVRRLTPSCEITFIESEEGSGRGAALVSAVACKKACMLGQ
# T1 sequence (Q14397 whole entry, looked up): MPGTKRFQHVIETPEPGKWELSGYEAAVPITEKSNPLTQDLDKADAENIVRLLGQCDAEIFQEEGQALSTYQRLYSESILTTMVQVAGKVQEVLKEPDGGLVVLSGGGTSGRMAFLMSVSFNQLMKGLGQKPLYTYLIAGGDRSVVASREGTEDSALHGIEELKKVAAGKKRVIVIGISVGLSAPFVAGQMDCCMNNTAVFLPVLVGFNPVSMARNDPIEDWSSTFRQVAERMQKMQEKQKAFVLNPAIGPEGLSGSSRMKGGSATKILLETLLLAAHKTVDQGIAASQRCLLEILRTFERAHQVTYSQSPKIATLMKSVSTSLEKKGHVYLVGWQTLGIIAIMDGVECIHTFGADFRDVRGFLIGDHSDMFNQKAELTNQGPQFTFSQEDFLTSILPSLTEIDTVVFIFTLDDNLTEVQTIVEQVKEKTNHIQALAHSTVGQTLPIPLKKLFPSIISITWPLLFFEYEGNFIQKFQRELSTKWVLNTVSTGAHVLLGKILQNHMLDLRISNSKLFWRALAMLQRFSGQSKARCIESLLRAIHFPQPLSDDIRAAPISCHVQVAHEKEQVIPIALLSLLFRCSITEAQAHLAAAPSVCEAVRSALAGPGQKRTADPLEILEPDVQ
# Experiment: qHTS assay for inhibitors of recombinant human GCK-GKRP interaction: ADP-Glo assay (AID 743206);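 further: plate controls were DMSO plus enzyme for no effect and no enzyme for full effect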
# Details: ADP-Glo luminescence, 60 min; series mostly up to 76.9 µM; activity, positive = activation: at the top concentration
# How it was run: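 GST-GCK and FLAG-GKRP (15 nM each in the dispensed mix, with 2 uM S6P) react with 0.4 mM ATP and 5 mM glucose (final) in Hepes pH 7.6 for 60 min at room temperature. ADP is measured by ADP-Glo luminescence.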
row,Structure (SMILES),"activity, positive = activation [%]"
1,N[C@@H](Cc1ccc(F)cc1)C(=O)O,0.0311
2,O=C(O)c1ccccc1Nc1ccccc1,5.89
3,NCC(O)C1CCCCCCC1 (stereo not given),6.67
4,O=C(O)c1cc2cc(F)ccc2[nH]1,0.936
5,CC(C)NC[C@H](O)COc1cccc2ccccc12,-0.295
6,CCCCCC(O)CCCC(=O)O (stereo not given),-2.68
7,CNCCc1cnc(CCC(c2ccccc2)c2ccccc2)[nH]1,2.24
8,Cc1cccc(C(=O)NCN2CCN(c3ccccc3C#N)CC2)c1,1.39
9,CC(C)C[C@H](NC(=O)[C@H](O)[C@H](N)Cc1ccccc1)C(=O)O,-1.67
10,O=C(O)Cc1ccc(O)c(O)c1,4.96
11,N[C@@H](CCCC(=O)O)C(=O)O,2.71
12,CCCCCCC(=O)OC1CC(C)(C)NC(C)(C)C1,2.27
13,COCc1nc2c([nH]1)c(=O)n(C)c(=O)n2CC(C)C,3.78
14,C=CCN1CCc2c(cc(O)c(O)c2Br)[C@@H](c2ccccc2)C1,2.97
15,NC(N)=N[C@@H](CCC(=O)O)C(=O)O,-2.34
16,Cn1c(=O)c2c(nc(/C=C/c3cccc(Cl)c3)n2C)n(C)c1=O,-0.34
17,COc1cccc(OC)c1OCCNCC1CSc2ccccc2O1 (stereo not given),0.141
18,S=C(S)N1CCCC1,-1
19,CCc1ccc2c(-c3cccc(Cl)c3)nc(=O)n(CC)c2n1,4.78
20,CCn1c(=O)[nH]c2cc(Cl)c(Cl)cc21,2.67
21,CC1C(=O)N(C)C(=O)c2nc[nH]c21 (stereo not given),3.57
22,c1ccc2c(c1)CC(N1CCN(c3cccc4c3OCCO4)CC1)C2,-0.921
23,CN1C2CCC1CC(OC(c1ccccc1)c1ccccc1)C2 (stereo not given),2.68
24,CC(C)(C)c1ccc(/C=C/C(=O)Nc2ccc3c(c2)OCCO3)cc1,1.96
25,C/C(=C\c1ccc(C(=O)O)cc1)c1ccc2c(c1)C(C)(C)CCC2(C)C,2.26

# Molecular target: T1, Hexokinase-4 (Homo sapiens) + Glucokinase regulatory protein (Homo sapiens)
# Experiment: qHTS assay for inhibitors of recombinant human GCK-GKRP interaction: HTRF assay (AID 743207);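 further: 0% = DMSO with GCK present and -100% = DMSO wells lacking GCK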
# Details: recombinant GCK-GKRP HTRF binding, 60 min, with sorbitol-6-phosphate; series mostly up to 57.5 µM; activity change, negative = inhibition: at the top concentration
# How it was run: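 5 nM GST-GCK + 5 nM FLAG-GKRP + 2 uM S6P, pH 7.1 buffer (25 mM Hepes, 2 mM MgCl2, 25 mM KCl, 1 mM DTT, Tween/BSA); pin-transferred cpd; anti-FLAG XL665/anti-GST K; 60 min RT; HTRF.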
row,Structure (SMILES),"activity change, negative = inhibition [%]"
1,N[C@@H](Cc1ccc(F)cc1)C(=O)O,-10.3
2,NCC(O)C1CCCCCCC1 (stereo not given),5.32
3,O=C(O)c1cc2cc(F)ccc2[nH]1,0.909
4,CC(C)NC[C@H](O)COc1cccc2ccccc12,6.51
5,Cn1cc(C(=O)OCC2CCN(CCNS(C)(=O)=O)CC2)c2ccccc21,-1.12
6,CCCCCC(O)CCCC(=O)O (stereo not given),7.53
7,Cc1ccc2c(c1)C(N1CCN(C)CC1)=Nc1cccnc1N2,7.77
8,CNCCc1cnc(CCC(c2ccccc2)c2ccccc2)[nH]1,-15.2
9,Cc1cccc(C(=O)NCN2CCN(c3ccccc3C#N)CC2)c1,2.6
10,CC(C)C[C@H](NC(=O)[C@H](O)[C@H](N)Cc1ccccc1)C(=O)O,-3.29
11,O=C(O)Cc1ccc(O)c(O)c1,-0.404
12,N[C@@H](CCCC(=O)O)C(=O)O,-4.31
13,CCCCCCC(=O)OC1CC(C)(C)NC(C)(C)C1,5.56
14,COCc1nc2c([nH]1)c(=O)n(C)c(=O)n2CC(C)C,-0.439
15,C=CCN1CCc2c(cc(O)c(O)c2Br)[C@@H](c2ccccc2)C1,-6.7
16,CCCCCCCCCC(=O)NC(CN1CCOCC1)[C@H](O)c1ccccc1 (stereo not given in full),2.91
17,C[C@](Cc1ccc(O)c(O)c1)(NN)C(=O)O,-8
18,CC1=C(/C=C/C(C)=C/C=C/C(C)=C\C(=O)O)C(C)(C)CCC1,8.36
19,CCCCC[C@H](CC(=O)NO)C(=O)N[C@H](C(=O)N1CCC[C@H]1CO)C(C)C,-11.1
20,NC(N)=N[C@@H](CCC(=O)O)C(=O)O,14.2
21,Cn1c(=O)c2c(nc(/C=C/c3cccc(Cl)c3)n2C)n(C)c1=O,4.52
22,COc1cccc(OC)c1OCCNCC1CSc2ccccc2O1 (stereo not given),-6.1
23,S=C(S)N1CCCC1,-1.83
24,CCc1ccc2c(-c3cccc(Cl)c3)nc(=O)n(CC)c2n1,-9.27
25,CCn1c(=O)[nH]c2cc(Cl)c(Cl)cc21,-13.9
26,c1ccc2c(c1)CC(N1CCN(c3cccc4c3OCCO4)CC1)C2,3.64
27,CN1C2CCC1CC(OC(c1ccccc1)c1ccccc1)C2 (stereo not given),-12.1
28,CC(C)(C)c1ccc(/C=C/C(=O)Nc2ccc3c(c2)OCCO3)cc1,-4.62
29,C/C(=C\c1ccc(C(=O)O)cc1)c1ccc2c(c1)C(C)(C)CCC2(C)C,5.64
30,O=c1ccn([C@@H]2O[C@H](COP(=O)(O)OP(=O)(O)O)[C@@H](O)[C@H]2O)c(=O)[nH]1,0.257
